Calls of active or inactive are those of the source.
How the values were obtained:
[1] = compounds binding Alexa647 anti-His antibody – biochemical, small-molecule microarray, 635 nm fluorescence, artefact control for SMM control protein annotation, primary screen (AID 1128); conditions: higher = more signal;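 also: score merges feature fluorescence with signal-to-noise for each printed compound spot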
[2] = tested on: Human papillomavirus type 1a E7 protein (residues 1-88); test: HPV1a E7 small-molecule binders, primary screen, biochemical, small-molecule microarray, residues 1-88, 635 nm (AID 1129); conditions: small-molecule microarray binding, fluorescence 635 nm; higher = more signal
[3] = target: Focal adhesion kinase 1 (Homo sapiens) (UniProt Q05397); test: PTK2 protein binding on printed compound slides – biochemical, small-molecule microarray, 635/667 nm fluorescence, BSA, DTT, primary screen (AID 1130); conditions: 635 nm fluorescence, higher = more signal;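 also: composite of spot emission at 667 nm and signal to noise over triplicate slides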
[4] = tested on: Fibrinogen (Alexa647-labelled); test: Alexa647-fibrinogen binding to printed small molecules – biochemical, small-molecule microarray, 635/667 nm fluorescence, artefact control for SMM control-protein annotation, profiling panel (AID 1131); conditions: fibrinogen-A647 binding fluorescence, higher = more signal;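 also: z-score merges 667 nm fluorescence with per-spot signal-to-noise over triplicate slides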
[5] = target: Follistatin (Homo sapiens) (UniProt P19883); test: FST protein binding to printed compounds – biochemical, small-molecule microarray, 635/667 nm fluorescence, primary screen (AID 1132); conditions: 635 nm fluorescence, higher = more signal
[6] = target: Fibroblast growth factor 2 (Homo sapiens) (UniProt P09038); test: basic fibroblast growth factor binding to printed compounds – biochemical, small-molecule microarray, 635/667 nm fluorescence, primary screen (AID 1133); conditions: FGF2, fluorescence 635/667, higher = more signal
[7] = JC-1 mitochondrial potential readout, lung cancer cells – cell-based, A549, JC-1 fluorescence, basal, 24 h, 100 nL, profiling panel (AID 1138); conditions: higher = more signal;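 also: A549 lung adenocarcinoma cells under basal conditions with no added stimulus; test concentration not given here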
[8] = tested on: Lefty1; test: Lefty1 protein binding to printed compounds – biochemical, small-molecule microarray, 635/667 nm fluorescence, primary screen (AID 1139); conditions: fluorescence 635/667, higher = more signal
[9] = tested on: wheat germ agglutinin (Triticum aestivum), Alexa647-labelled; test: Alexa647-WGA lectin binding to printed small molecules – biochemical, small-molecule microarray, 635/667 nm fluorescence, artefact control for SMM control-protein annotation, profiling panel (AID 1140); conditions: WGA-A647 binding, 635 nm fluorescence, higher = more signal;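 also: score merges 667 nm feature emission with signal to noise over triplicate slides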
[10] = target: Luciferin 4-monooxygenase (Photinus pyralis) (UniProt P08659); test: inhibition of purified Photinus pyralis luciferase – biochemical, luminescence, purified enzyme, 2006 set, primary screen (AID 1141); conditions: purified firefly luciferase, SteadyGlo luminescence, 30 min; higher = more signal, called active from +8 up or from −8 down;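 also: cell-free assay with purified firefly luciferase at 100 ng per well in PBS; test concentration not given here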
Sequence of Luciferin 4-monooxygenase (Photinus pyralis) (P08659 whole entry, looked up): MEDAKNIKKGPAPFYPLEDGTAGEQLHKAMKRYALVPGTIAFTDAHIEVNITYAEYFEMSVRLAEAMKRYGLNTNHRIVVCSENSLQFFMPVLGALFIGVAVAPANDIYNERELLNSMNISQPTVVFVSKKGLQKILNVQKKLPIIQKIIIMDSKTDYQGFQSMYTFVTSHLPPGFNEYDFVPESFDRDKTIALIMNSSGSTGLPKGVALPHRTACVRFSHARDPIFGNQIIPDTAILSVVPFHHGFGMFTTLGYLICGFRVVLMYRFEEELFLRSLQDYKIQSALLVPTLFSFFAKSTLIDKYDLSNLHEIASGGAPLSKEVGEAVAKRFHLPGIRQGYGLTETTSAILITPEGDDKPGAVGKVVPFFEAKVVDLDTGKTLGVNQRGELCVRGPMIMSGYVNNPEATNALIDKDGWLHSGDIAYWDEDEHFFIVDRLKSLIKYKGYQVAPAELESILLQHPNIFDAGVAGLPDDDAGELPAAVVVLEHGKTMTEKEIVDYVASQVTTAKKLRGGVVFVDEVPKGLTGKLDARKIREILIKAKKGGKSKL

Sequence of Focal adhesion kinase 1 (Homo sapiens) (Q05397 whole entry, looked up): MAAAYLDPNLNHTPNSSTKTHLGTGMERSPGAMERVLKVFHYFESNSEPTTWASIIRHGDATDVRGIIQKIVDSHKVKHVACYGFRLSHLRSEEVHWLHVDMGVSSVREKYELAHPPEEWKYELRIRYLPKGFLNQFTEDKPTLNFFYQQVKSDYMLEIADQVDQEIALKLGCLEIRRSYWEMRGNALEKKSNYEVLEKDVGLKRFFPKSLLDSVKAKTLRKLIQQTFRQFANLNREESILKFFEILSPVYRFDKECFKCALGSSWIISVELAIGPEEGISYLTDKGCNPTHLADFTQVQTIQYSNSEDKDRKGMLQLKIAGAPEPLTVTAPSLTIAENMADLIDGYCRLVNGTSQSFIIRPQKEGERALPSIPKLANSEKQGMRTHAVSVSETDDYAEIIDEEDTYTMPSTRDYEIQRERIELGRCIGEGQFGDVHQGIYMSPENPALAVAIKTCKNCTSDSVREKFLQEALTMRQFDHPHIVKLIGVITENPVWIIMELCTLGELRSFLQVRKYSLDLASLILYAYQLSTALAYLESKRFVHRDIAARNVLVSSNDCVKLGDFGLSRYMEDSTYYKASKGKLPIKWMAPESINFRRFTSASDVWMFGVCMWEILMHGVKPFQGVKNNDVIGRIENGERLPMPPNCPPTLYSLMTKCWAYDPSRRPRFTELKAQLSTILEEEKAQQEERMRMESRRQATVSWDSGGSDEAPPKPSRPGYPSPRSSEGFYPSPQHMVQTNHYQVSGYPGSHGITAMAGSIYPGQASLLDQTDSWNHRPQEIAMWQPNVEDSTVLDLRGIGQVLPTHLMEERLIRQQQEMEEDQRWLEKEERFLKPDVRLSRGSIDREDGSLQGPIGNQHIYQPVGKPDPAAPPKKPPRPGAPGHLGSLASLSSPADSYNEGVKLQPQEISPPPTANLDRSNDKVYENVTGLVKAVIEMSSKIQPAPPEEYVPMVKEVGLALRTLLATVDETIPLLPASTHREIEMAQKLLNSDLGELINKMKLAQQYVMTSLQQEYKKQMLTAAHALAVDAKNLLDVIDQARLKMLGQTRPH
Sequence of Fibroblast growth factor 2 (Homo sapiens) (P09038 whole entry, looked up): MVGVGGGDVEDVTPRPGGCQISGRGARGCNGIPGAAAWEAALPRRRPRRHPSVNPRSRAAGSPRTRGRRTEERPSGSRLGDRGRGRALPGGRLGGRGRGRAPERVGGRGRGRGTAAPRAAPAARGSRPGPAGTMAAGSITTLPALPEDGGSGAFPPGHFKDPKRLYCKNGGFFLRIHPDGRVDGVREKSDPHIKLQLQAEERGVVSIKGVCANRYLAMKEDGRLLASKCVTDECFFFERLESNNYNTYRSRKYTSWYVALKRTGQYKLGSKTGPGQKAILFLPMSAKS
Sequence of Follistatin (Homo sapiens) (P19883 whole entry, looked up): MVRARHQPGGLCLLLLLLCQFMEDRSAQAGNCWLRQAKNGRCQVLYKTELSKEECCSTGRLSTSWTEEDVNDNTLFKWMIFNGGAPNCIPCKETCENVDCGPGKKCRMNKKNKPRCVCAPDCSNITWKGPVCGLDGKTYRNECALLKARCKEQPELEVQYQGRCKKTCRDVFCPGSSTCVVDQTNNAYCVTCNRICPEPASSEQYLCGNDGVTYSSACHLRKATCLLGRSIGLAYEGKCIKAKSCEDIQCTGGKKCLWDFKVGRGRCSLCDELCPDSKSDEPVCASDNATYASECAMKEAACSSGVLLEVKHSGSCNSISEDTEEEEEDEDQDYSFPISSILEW

SMILES | composite z-score [1] | composite z-score [2] | composite z-score [3] | composite z-score [4] | composite z-score [5] | composite z-score [6] | z-score [7] | composite z-score [8] | composite z-score [9] | z-score [10]
COc1cc2c(cc1O)C=[N+](Cc1sc3ccccc3c1Cl)CC2 | 0.505 | 0.0341 | -0.292 | 0.257 | 0.609 | 0.182 | -0.571 | 0.0893 | 0.311 | 0.5 (inactive)
C[C@@H]1NC(=O)[C@@H](Cc2ccccc2)NC(=O)[C@@]23C(=O)N[C@@H](Cc4ccccc4)C2[C@H](C)[C@@]2(C)O[C@H]2C3/C=C/C/C=C\CNC1=O (stereo not given in full) | -0.116 | -0.514 | -0.0535 | -0.913 | 0.41 | -0.0086 | -0.0637 | 0.633 | -0.889 | -1.03 (inactive)
COCCOC(=O)N1C(=O)[C@@]2(c3cc(C#CCC(C(=O)OC)C(=O)OC)ccc31)[C@H](c1ccc(OCCO)cc1)N1[C@H](c3ccccc3)[C@H](c3ccccc3)OC(=O)[C@H]1[C@@H]2C(=O)N1CCc2cc(OC)c(OC)cc2C1 | 1.75 | 1.22 | 0.919 | 0.889 | 1.37 | 1.5 | -0.942 | 1.4 | 1.08 | -0.411 (inactive)
C=CCNC(=O)[C@@H]1[C@H]2C(=O)O[C@H](c3ccccc3)[C@H](c3ccccc3)N2[C@H](c2ccc(O)cc2)[C@@]12C(=O)N(C(=O)OCCOC)c1ccc(C#CC3=CCCCC3)cc12 | 1.11 | 1.19 | 0.664 | 0.708 | 1.27 | 1.54 | -0.22 | 0.701 | 0.729 | -0.959 (inactive)
COc1cc(C(O)C2C=CC3C(=O)N(C)C(=O)C3N2Nc2ccccc2)cc(OC)c1OC (stereo not given) | 2.78 | 1.23 | 1.05 | 1 | 0.568 | -0.397 | 0.29 | -0.714 | 1.14 | -1.36 (inactive)
C=CCC(OC(C)=O)[C@@H]1[C@@H](N(Cc2cccc3ccccc23)C(=O)Cc2ccc(F)cc2)c2cc(OCCCO)ccc2N1C(=O)c1ccc2ccccc2c1 (stereo not given in full) | 0.301 | -0.247 | 0.114 | 0.131 | 0.7 | -0.328 | 1.03 | 0.117 | 0.0096 | 0.739 (inactive)
